Measurements reported in PubChem BioAssay AID624342 (National Center for Advancing Translational Sciences (NCATS), 2012).
The source made the active and inactive calls. The call rests on the fitted dose curve.

Assay: qHTS for Inducers of the Endoplasmic Reticulum Stress Response (ERSR) in Human Glioma: Hit Validation
Details: U87-MG GRP78 promoter luciferase reporter, 16 h
Text: Primary protein unfolding takes place for many diseases, including diabetes and hypoxia, , and triggers a reaction in the cells called ER stress response (ERSR). ). ERSR is designed as a repair mechanism, but ultimately leads to cell death via apoptosis if conditions triggering protein unfolding persist (1). The molecular clue to ERSR activation is the enhancement of the expression of key molecular chaperones, including the glucose regulated protein (GRP) 78. GRP78 is the main sensor for protein folding and the main actuator of the ERSR. In a collaboration between the Southern Research Institute and the NIH Chemical Genomics Center, a cell based screen was developed that reliably uses GRP78 as a sensor to identify small molecules as inducers of ERSR. In resting conditions, GRP78 binds proteins and acts as a natural repressor. Once unfolded proteins are present in the ER, GRP78 releases some of the repressors and binds to the unfolded proteins. The release of the repressors executes the ERSR program. Using a human glioma cell line in a miniaturized, luminescent format, a high-throughput screen was developed to identify actuators of the ERSR. In this assay, the hits identified from primary screen are re-run using the same protocol. NIH Chemical Genomics Center [NCGC] NIH Molecular Libraries Probe Centers Network [MLPCN] MLPCN Grant: DA031669 Assay Submitter (PI): Maurizio Grimaldi, Southern Research Institute (1) Soboloff, J. and S. A. Berger (2002). "Sustained ER Ca2+ depletion suppresses protein synthesis and induces activation-enhanced cell death in mast cells." J Biol Chem 277(16): 13812-20.
Stable transfected human glioma cell line, U87-MG, are dispensed at density 1000 cells/well into Greiner white solid bottom 1536-well assay plates. […] The assay plates will be incubated for 16 hours and developed by adding appropriate quantities of the Promega Bright Glo reagent. The plates will be incubated at room temperature for 10 minutes prior to being transferred into a ViewLux high-throughput CCD imager (PerkinElmer), wherein end-point measurements of luminescence are acquired.

Potency, active:
CC(C)Cc1nn2c(=O)cc(COC(=O)CNC(=O)c3ccc(C(C)(C)C)cc3)nc2s1 30 µM
Cc1ccc(-c2cc(NC(=O)C(C)Oc3ccc(C)c(C)c3)on2)cc1 (stereo not drawn) 30 µM
CC(=O)N1CCOc2cc(S(=O)(=O)Nc3c(C)cccc3C(C)C)c(Cl)cc21 30 µM
